A selection: hits, their analogues and other compounds. The true share with any hit is near 1.3%.
RXFP1 antagonist – antagonists of human relaxin receptor RXFP1; Q9HBX9; HEK293-RXFP1, relaxin-stimulated cAMP HTRF, 30 min; stronger effect = lower value; activity change, negative = inhibition, % at 57.5 µM; 0.59% of 350,000 active; AID 1259400;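 active = activity change of -60% or lower, but not beyond a set lower limit; inconclusive = change between -60% and -40%, or beyond the set limit; inactive = change above -40%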; also: % is scaled to controls: 0 for no effect and ±100 for the full control effect
Target sequence (Q9HBX9 whole entry, looked up): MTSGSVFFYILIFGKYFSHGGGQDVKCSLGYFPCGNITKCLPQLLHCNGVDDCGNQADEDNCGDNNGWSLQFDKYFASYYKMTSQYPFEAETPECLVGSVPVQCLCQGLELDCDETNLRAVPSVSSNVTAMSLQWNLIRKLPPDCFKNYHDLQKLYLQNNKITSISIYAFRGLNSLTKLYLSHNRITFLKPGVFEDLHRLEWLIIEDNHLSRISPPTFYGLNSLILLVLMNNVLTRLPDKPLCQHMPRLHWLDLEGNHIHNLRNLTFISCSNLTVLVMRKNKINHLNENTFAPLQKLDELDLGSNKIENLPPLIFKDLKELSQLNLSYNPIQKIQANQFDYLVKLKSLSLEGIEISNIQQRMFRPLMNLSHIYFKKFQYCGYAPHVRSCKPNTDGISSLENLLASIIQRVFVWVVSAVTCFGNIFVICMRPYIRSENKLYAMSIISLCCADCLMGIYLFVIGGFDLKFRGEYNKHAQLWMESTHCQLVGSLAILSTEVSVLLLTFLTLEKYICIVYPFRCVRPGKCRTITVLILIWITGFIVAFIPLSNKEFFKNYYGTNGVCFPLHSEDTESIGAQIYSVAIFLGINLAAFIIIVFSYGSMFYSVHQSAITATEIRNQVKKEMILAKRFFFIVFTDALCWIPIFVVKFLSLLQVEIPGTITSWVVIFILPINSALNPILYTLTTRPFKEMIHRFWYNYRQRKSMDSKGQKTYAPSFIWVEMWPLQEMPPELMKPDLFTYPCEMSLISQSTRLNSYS
pAkt inh – inhibitors of Akt phosphorylation | activity change, % for hits at 50 µM | 0.32% of 360,000 active | Neuro2A IGF-stimulated pAkt S473 HTRF, 20 min; stronger effect = lower value; in the data active = activity change below about -80%; inconclusive = mostly about -51% to -80%; also: % is scaled to controls: 0 for no effect and ±100 for the full control effect
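Neuro2A cells (4,500/well, DMEM with 0.5% FBS) were treated with compound at a single 50 µM final concentration, stimulated with 6 nM IGF for 20 min at 37 °C, and lysed. Phospho-Akt Ser473 was read by HTRF as 665/615 ratio ×10^4.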
gsp antagonist – antagonizes gsp, the McCune-Albright syndrome mutation | gsp-mutant cells, cAMP HTRF, 30 min | Potency, µM (series often up to 76.9 µM), for the others: at the highest dose activity change, negative = inhibition, hits mostly inhibitors | 0.4% of 340,000 active | AID 624288; calls by dose curve; cell line not stated here;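 also: intracellular cAMP measured with PDE inhibitor Ro 20-1724 present during compound exposure; potency is read from the fitted curve at half-maximal effect; % is scaled to controls: 0 for no effect and ±100 for the full control effect; nearly all actives have a fitted effect of over 65% in size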
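Measurement of cellular cAMP by homogeneous time-resolved fluorescence following a 30 min compound exposure at 37C. The PDE inhibitor […] was present throughout; the assay buffer was DPBS with 0.05% BSA and 0.005% Tween 20.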
gsp agonist – gsp mutant agonism; gsp mutant cells, cAMP HTRF, 30 min; Potency, µM (doses to about 76.9 µM), without a hit: at the highest dose activation (cAMP increase), usual class: activators; 0.13% of 340,000 active; AID 624287; active = well fitted activation curve with a large enough effect; inconclusive = small, poorly fitted or top-dose-only effect, or another doubt; inactive = no such curve, though single readings can be large or run the other way; cell line not stated here;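 also: phosphodiesterase inhibitor Ro 20-1724 added with compounds to block cAMP breakdown; potency is read from the fitted curve at half-maximal effect; nearly all actives have a fitted effect of over 60% in size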
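Cells in DMEM/10% FBS with G418 were pretreated with compounds in DMSO plus […] (300 uM stock) for 30 min at 37C. cAMP was measured by HTRF (cAMP-d2 plus anti-cAMP antibody-K) after 30 min at room temperature.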
RXFP1 ag – agonists of human relaxin receptor RXFP1; HEK293T-RXFP1 cAMP TR-FRET, 30 min; response scale: percent of porcine relaxin response, buffer zero; Potency, µM (top dose mostly 57.5 µM), without a hit: at the highest dose activation, actives largely listed as activators; 0.3% of 370,000 active; active = well fitted activation curve with a large enough effect; inconclusive = small, poorly fitted or top-dose-only effect; also: potency is read from the fitted curve at half-maximal effect; % is scaled to controls: 0 for no effect and ±100 for the full control effect; nearly all actives have a fitted effect of over 60% in size
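Agonist response is measured as cAMP accumulation in an RXFP1-transfected HEK293T line under PDE4 inhibition. Values are scaled between buffer-only and 29 nM porcine relaxin, and EC50s come from standard Hill equation fits.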
The depositor's hits bear a star; [ ] = remark or other dose.

For CC(=O)C1=C(c2ccc(Cl)c(Cl)c2)N(C(C)=O)n2cnnc2S1 the results were RXFP1 antagonist -83.3* and RXFP1 ag 3.9%.
For CCOc1ccc(NC(=O)N2CC=C(c3c[nH]c4ccccc34)CC2)cc1 the results were RXFP1 antagonist -31.7 and RXFP1 ag 2.7%.
`O=C(CSc1ccc2c(c1)OCCO2)NCCN1C(=O)CSC1=O` gave RXFP1 antagonist 7.4, pAkt inh -108.6%*, gsp antagonist 7.1%, gsp agonist 10.8% and RXFP1 ag 3.3%.
`COCCCNC(=O)c1cc2c(=O)n3cccc(C)c3nc2n(C(C)C)c1=N` gave RXFP1 antagonist 4.5, pAkt inh inactive, gsp antagonist 0.7%, gsp agonist 22.4µM* and RXFP1 ag 14.7%.
Screening CC1(C)CC(=O)C(C(c2ccncc2)C2C(=O)CC(C)(C)CC2=O)C(=O)C1 returned RXFP1 antagonist -5.8, pAkt inh inactive, gsp antagonist -8.5%, gsp agonist 2.3% and RXFP1 ag 0.6%.
For O=[N+]([O-])c1cccc(S(=O)(=O)NCCNS(=O)(=O)c2cccc([N+](=O)[O-])c2)c1 the results were RXFP1 antagonist 9.6.
For Cc1nc2nc(Cc3ccccc3)[nH]n2c(=O)c1Cl the results were RXFP1 antagonist -6.4, pAkt inh -114.0%*, gsp antagonist -10.6%, gsp agonist 5.4% and RXFP1 ag 1.1%.
COC(=O)c1sccc1NC(=O)c1ccc(C)o1 was read as RXFP1 antagonist -7.0, pAkt inh inactive, gsp antagonist -1.7%, gsp agonist -1.6% and RXFP1 ag 6.0%.
For COc1ccc(N2C(=O)CC(N3CCOCC3)C2=O)cc1 (stereo not given) the results were RXFP1 antagonist 3.5, pAkt inh -110.3%*, gsp antagonist 2.9%, gsp agonist 16.2% and RXFP1 ag 0.2%.
Screening OC[C@H]1O[C@H](O[C@]2(CCl)O[C@H](CCl)[C@@H](O)[C@@H]2O)[C@H](O)[C@@H](O)[C@H]1Cl returned RXFP1 antagonist -3.6.
Screening O=C(Nc1ccc(Cl)c(Cl)c1)c1ccccc1 returned pAkt inh inactive, gsp antagonist 11.2µM* and RXFP1 ag 0.1%.
`Cc1onc(-c2ccccc2)c1C(=O)Nc1cccc2nsnc12` gave RXFP1 antagonist -4.4, pAkt inh -119.8%*, gsp antagonist 20.8%, gsp agonist 35.5µM* and RXFP1 ag inconclusive.
For Cc1ccc(C)c(Oc2nnnn2-c2ccccc2)c1 the results were RXFP1 antagonist -4.2, pAkt inh -114.6%*, gsp antagonist 7.1%, gsp agonist 8.7% and RXFP1 ag -2.1%.
Screening CS(=O)(=O)c1ccc(C(=O)OCC(=O)NC23CC4CC(CC(C4)C2)C3)cc1[N+](=O)[O-] returned RXFP1 antagonist -64.9*, pAkt inh inactive, gsp antagonist 0.2%, gsp agonist -1.3%[15.4 µM] and RXFP1 ag -0.3%.
`COc1ccc(NC(=O)CCS(=O)(=O)c2cccc3nonc23)c(OC)c1` gave RXFP1 antagonist -13.9, pAkt inh -112.7%*, gsp antagonist -9.0%, gsp agonist -14.1% and RXFP1 ag 0.4%.
For Cc1ccc(S(=O)(=O)Nc2cc3c(cc2N2CCOCC2)n(C)c(=O)n3C)c(C)c1 the results were RXFP1 antagonist -15.5 and RXFP1 ag 6.5%.
N#Cc1ccc2c(c1)C[C@]1(c3ccsc3)OC3=C(C(=O)OC4(CCCCC4)C3)C2O1 was read as RXFP1 ag 0.2%[11.5 µM].
Screening O=C(Nc1ccc(Cl)c(Cl)c1)c1cc(S(=O)(=O)N2CCN(c3cccc(Cl)c3)CC2)ccc1F returned RXFP1 antagonist -6.2 and RXFP1 ag -0.2%.
`CC1CC(=O)c2cnc(NCc3ccco3)nc2C1` (stereo not given) gave RXFP1 antagonist -12.4, pAkt inh inactive, gsp antagonist 9.2%, gsp agonist 19.2% and RXFP1 ag -1.3%.
`CCOc1ccccc1CNC(=O)Cn1cc2c(n1)-c1c(oc(C(=O)N3CCCC3)c1C)CC2` gave RXFP1 antagonist -8.6 and RXFP1 ag 3.4%.
`CCOC(=O)c1c(C)n(-c2ccc(C)cc2)c2ccc(OCC(O)CN3CCN(C)CC3)cc12` (stereo not given) gave RXFP1 antagonist -86.1*, pAkt inh inactive, gsp antagonist 10.8%, gsp agonist -24.6% and RXFP1 ag 0.1%.
For Cc1sc2ncn(CC(=O)N(C)c3cccc(C(F)(F)F)c3)c(=O)c2c1S(=O)(=O)N1CCN(c2ncccn2)CC1 the results were RXFP1 ag -2.0%.
`CN(C)c1cc(NC(=O)CNC(C)(C)C)c(O)c2c1C[C@@H]1C[C@H]3[C@H](N(C)C)C(=O)C(C(N)=O)=C(O)[C@@]3(O)C(=O)C1=C2O` gave RXFP1 antagonist 8.4.
Screening CCC(CN)=C(c1ccccc1)c1ccccc1 returned RXFP1 antagonist -16.7.
`COc1ccc(C2CC(=O)NC(NC(=O)c3ccc(Br)cc3)=N2)c(OC)c1OC` (stereo not given) gave RXFP1 antagonist 6.9 and RXFP1 ag 4.9%.
`O=C1C(Cl)=C(NC(=O)c2ccccc2)C(=O)C(Cl)=C1NC(=O)c1ccccc1` gave RXFP1 antagonist -105.0*, pAkt inh inactive, gsp antagonist inconclusive, gsp agonist 6.4%[15.4 µM] and RXFP1 ag -4.1%.
`COCCOC(=O)C1=C(C)NC2=C(C(=O)CC(C)(C)C2)C1c1cccnc1` (stereo not given) gave RXFP1 antagonist -2.7, pAkt inh -108.0%*, gsp antagonist 1.6%, gsp agonist -4.9% and RXFP1 ag 2.8%.
Screening COc1cc(OC)cc(-c2nc3n(n2)C(c2ccccc2)C(C(N)=O)=C(C)N3)c1 (stereo not given) returned RXFP1 antagonist -4.3 and RXFP1 ag 4.8%.
O=C(C=Cc1cccc(Cl)c1)c1ccccc1 was read as RXFP1 antagonist -61.6*, pAkt inh inactive, gsp antagonist 1.2% and gsp agonist inconclusive.
O=C(Cn1c(=O)ccc2cc(S(=O)(=O)N3CCCC3)ccc21)Nc1ccc(Cl)cc1 was read as RXFP1 ag 2.4%.
Screening CCOC(=O)c1cnn(-c2ccc(OC)cc2)c1C1CCN(C(=O)OC(C)(C)C)CC1 returned RXFP1 ag 1.8%.
